Measured values published in PubChem BioAssay AID1159580 (chemical genetic matrix, 2015).
Out of some 5,500 compounds screened, about 2,000 (36%) were called active. Not shown: some 18% with an inconclusive outcome. Cut-off read from the data, not from the text of the source: active = normalized growth mostly below about 0.91 (no sharp cut-off); inconclusive = no clear call, values can overlap the other calls; inactive = mostly above about 0.92. The list shows a part of the results.

Experiment: chemical genetic growth profiling, strain panel (AID 1159580);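 note: tested at 20 µM; growth read once vehicle control cultures reached saturation at 30 °C; 1 = growth at the plate median or of vehicle wells; lower values mean less growth of the strain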
Details: growth OD

Measured: normalized growth

CNCc1ccccc1
inactive: S. cerevisiae deletion strains, locus YJR066W, strain TOR1, stronger effect = lower value 0.978 | S. cerevisiae deletion strains, locus YKL009W, strain mrt4, stronger effect = lower value 0.999 | S. cerevisiae deletion strains, locus YKL068W, stronger effect = lower value 0.981 | S. cerevisiae deletion strains, locus YKL085W, strain MDH1 (second series), stronger effect = lower value 0.976 | S. cerevisiae deletion strains, locus YKL085W, strain MDH1, stronger effect = lower value 0.976 | S. cerevisiae deletion strains, locus YKL160W, strain elf1, stronger effect = lower value 1 | S. cerevisiae deletion strains, locus YKL190W, strain CNB1, stronger effect = lower value 0.996 | S. cerevisiae deletion strains, locus YKR001C, strain vps1, stronger effect = lower value 1.04 | S. cerevisiae deletion strains, locus YKR026C, strain gcn3, stronger effect = lower value 1.03 | S. cerevisiae deletion strains, locus YKR091W, strain srl3, stronger effect = lower value 1.02 | S. cerevisiae deletion strains, locus YLL001W, strain dnm1, stronger effect = lower value 1.02 | S. cerevisiae deletion strains, locus YLL026W, stronger effect = lower value 1.01 | S. cerevisiae deletion strains, locus YLL041C, strain sdh2, stronger effect = lower value 1.02 | S. cerevisiae deletion strains, locus YLR027C, strain aat2, stronger effect = lower value 0.997 | S. cerevisiae deletion strains, locus YLR039C, strain RIC1, stronger effect = lower value 1.01 | S. cerevisiae deletion strains, locus YLR058C, strain SHM2, stronger effect = lower value 0.973 | S. cerevisiae deletion strains, locus YLR102C, strain apc9, stronger effect = lower value 0.99 | S. cerevisiae deletion strains, locus YLR113W, strain HOG1, stronger effect = lower value 0.981 | S. cerevisiae deletion strains, locus YLR221C, strain rsa3, stronger effect = lower value 1.01 | S. cerevisiae deletion strains, locus YLR258W, strain gsy2, stronger effect = lower value 1.03 | S. cerevisiae deletion strains, locus YLR262C, strain YPT6 (second series), stronger effect = lower value 1.01 | S. cerevisiae deletion strains, locus YLR262C, strain YPT6, stronger effect = lower value 1 | S. cerevisiae deletion strains, locus YLR268W, strain sec22, stronger effect = lower value 1.03 | S. cerevisiae deletion strains, locus YLR320W, strain mms22, stronger effect = lower value 1.02 | S. cerevisiae deletion strains, locus YLR330W, strain CHS5, stronger effect = lower value 0.999 | S. cerevisiae deletion strains, locus YLR342W, strain FKS1 (second series), stronger effect = lower value 1.05 | S. cerevisiae deletion strains, locus YLR342W, strain FKS1, stronger effect = lower value 1.02 | S. cerevisiae deletion strains, locus YLR357W, strain rsc2, stronger effect = lower value 1.02 | S. cerevisiae deletion strains, locus YLR370C, strain arc18, stronger effect = lower value 1.02 | S. cerevisiae deletion strains, locus YLR371W, strain rom2, stronger effect = lower value 0.999 | S. cerevisiae deletion strains, locus YLR384C, strain iki3, stronger effect = lower value 1 | S. cerevisiae deletion strains, locus YLR418C, strain cdc73, stronger effect = lower value 0.991 | S. cerevisiae deletion strains, locus YML016C, strain PPZ1, stronger effect = lower value 0.996 | S. cerevisiae deletion strains, locus YML032C, strain rad52, stronger effect = lower value 0.949 | S. cerevisiae deletion strains, locus YML120C, strain ndi1, stronger effect = lower value 1.02 | S. cerevisiae deletion strains, locus YML124C, strain tub3, stronger effect = lower value 0.983 | S. cerevisiae deletion strains, locus YMR058W, strain fet3, stronger effect = lower value 0.97 | S. cerevisiae deletion strains, locus YMR078C, strain ctf18, stronger effect = lower value 0.987 | S. cerevisiae deletion strains, locus YMR125W, strain sto1, stronger effect = lower value 1.02 | S. cerevisiae deletion strains, locus YMR129W, stronger effect = lower value 1.02 | S. cerevisiae deletion strains, locus YMR205C, strain PFK2, stronger effect = lower value 1.03 | S. cerevisiae deletion strains, locus YMR223W, strain ubp8, stronger effect = lower value 0.969 | S. cerevisiae deletion strains, locus YMR231W, strain pep5, stronger effect = lower value 0.99 | S. cerevisiae deletion strains, locus YMR263W, strain SAP30, stronger effect = lower value 0.992 | S. cerevisiae deletion strains, locus YMR307W, strain GAS1, stronger effect = lower value 0.914 | S. cerevisiae deletion strains, locus YNL067W, strain RPL9B, stronger effect = lower value 0.984 | S. cerevisiae deletion strains, locus YNL071W, strain lat1, stronger effect = lower value 1.03 | S. cerevisiae deletion strains, locus YNL153C, strain GIM3, stronger effect = lower value 0.978 | S. cerevisiae deletion strains, locus YNL183C, strain NPR1, stronger effect = lower value 0.91 | S. cerevisiae deletion strains, locus YNL209W, strain ssb2, stronger effect = lower value 1.01 | S. cerevisiae deletion strains, locus YNL233W, strain BNI4, stronger effect = lower value 1.01 | S. cerevisiae deletion strains, locus YNL248C, strain rpa49, stronger effect = lower value 1.03 | S. cerevisiae deletion strains, locus YNL250W, strain rad50, stronger effect = lower value 0.981 | S. cerevisiae deletion strains, locus YNL271C, strain bni1, stronger effect = lower value 0.994 | S. cerevisiae deletion strains, locus YNL298W, strain CLA4, stronger effect = lower value 0.988 | S. cerevisiae deletion strains, locus YNL307C, strain MCK1, stronger effect = lower value 1.01 | S. cerevisiae deletion strains, locus YNL322C, strain KRE1 (second series), stronger effect = lower value 1.02 | S. cerevisiae deletion strains, locus YNL322C, strain KRE1, stronger effect = lower value 0.994 | S. cerevisiae deletion strains, locus YNR049C, strain mso1, stronger effect = lower value 1.02 | S. cerevisiae deletion strains, locus YNR052C, strain pop2, stronger effect = lower value 0.991 | S. cerevisiae deletion strains, locus YOL006C, strain TOP1, stronger effect = lower value 1.1 | S. cerevisiae deletion strains, locus YOL012C, strain htz1 1.52 | S. cerevisiae deletion strains, locus YOL147C, strain pex11, stronger effect = lower value 0.989 | S. cerevisiae deletion strains, locus YOR001W, strain rrp6, stronger effect = lower value 1.01 | S. cerevisiae deletion strains, locus YOR061W, strain CKA2, stronger effect = lower value 0.983 | S. cerevisiae deletion strains, locus YOR069W, strain VPS5, stronger effect = lower value 1 | S. cerevisiae deletion strains, locus YOR070C, strain gyp1, stronger effect = lower value 1.01 | S. cerevisiae deletion strains, locus YOR080W, strain dia2, stronger effect = lower value 1.02 | S. cerevisiae deletion strains, locus YOR083W, strain WHI5, stronger effect = lower value 1.01 | S. cerevisiae deletion strains, locus YOR106W, strain vam3, stronger effect = lower value 1.04 | S. cerevisiae deletion strains, locus YOR136W, strain idh2, stronger effect = lower value 0.996 | S. cerevisiae deletion strains, locus YOR144C, strain elg1, stronger effect = lower value 0.991 | S. cerevisiae deletion strains, locus YOR184W, strain ser1, stronger effect = lower value 1 | S. cerevisiae deletion strains, locus YOR231W, strain MKK1, stronger effect = lower value 0.987 | S. cerevisiae deletion strains, locus YOR265W, strain rbl2, stronger effect = lower value 1.01 | S. cerevisiae deletion strains, locus YOR270C, strain vph1, stronger effect = lower value 1.08 | S. cerevisiae deletion strains, locus YOR290C, strain snf2, stronger effect = lower value 1.02 | S. cerevisiae deletion strains, locus YOR316C, strain cot1, stronger effect = lower value 0.986 | S. cerevisiae deletion strains, locus YPL051W, strain arl3, stronger effect = lower value 1 | S. cerevisiae deletion strains, locus YPL055C, strain LGE1, stronger effect = lower value 0.993 | S. cerevisiae deletion strains, locus YPL078C, strain atp4, stronger effect = lower value 1.02 | S. cerevisiae deletion strains, locus YPL106C, strain sse1, stronger effect = lower value 1.01 | S. cerevisiae deletion strains, locus YPL240C, strain hsp82, stronger effect = lower value 1.02 | S. cerevisiae deletion strains, locus YPL241C, strain CIN2, stronger effect = lower value 0.995 | S. cerevisiae deletion strains, locus YPL256C, strain CLN2, stronger effect = lower value 0.973 | S. cerevisiae deletion strains, locus YPR119W, strain clb2, stronger effect = lower value 0.991 | S. cerevisiae deletion strains, locus YPR141C, strain kar3, stronger effect = lower value 0.975 | S. cerevisiae deletion strains, locus YPR163C, strain tif3, stronger effect = lower value 0.979 | S. cerevisiae deletion strains, locus YPR167C, strain met16, stronger effect = lower value 0.982 | S. cerevisiae deletion strains, strain wtn01, stronger effect = lower value 1.06 | S. cerevisiae strains, strain wild type, stronger effect = lower value 0.992
